Data on 40 sequences can be found in the OligoGym collection.
Further: reference of the scale not given here.

One test deals with KLF9. Put plainly: pooled miR-30 sensor sort-seq; sequence = guide strand. The conditions noted are these: shRNA.
Regarding TTGATCTTAGGCTACAATGTGC, the sensor-assay potency score (higher = more potent) is -0.659. Same read-out and setting: the result for TTAAACACCTGCAATAGTCTTT reads 0.257; that for TAACTTATTCATCCTCTGCATT, -0.919. On the same count and under the same terms, the result for TAGTAGTCCTATTTGAACCATA reads -0.845; that for TTACAAGTTAGCAAGTTGCTAG, -0.0943. Turning to TTAAACAGTTGTAAAGATCAGT, the sensor-assay potency score (higher = more potent) was -0.0225. On the same count and under the same terms, the result for TTCTGTACTTAGTGTAACCTTT reads -0.287; that for TTCAGGTCCAACAAGCTCTTGG, -0.253; that for TACAGTGTTACAGATCATCTGA, 0.728.

Take TTTCTCGTGAGAAAACACTTTC: the sensor-assay potency score (higher = more potent) is -0.637.

With TCTACATAACTCTTGCACCTGA, the sensor-assay potency score (higher = more potent) is -0.302.

Turning to TTGCAAAACACTACCCTCCTTC, the sensor-assay potency score (higher = more potent) is -0.0123. As to TTAGTGTTCAATGAACTCTAGT, the sensor-assay potency score (higher = more potent) was -0.32.

Sequence TTTATATCCATCTAAGTGCTTG had a sensor-assay potency score (higher = more potent) of -0.361.

In the case of TTCGATCGCTTGATCATGCTGG, the sensor-assay potency score (higher = more potent) was found to be 0.623. TTCACCTGTATGCACTCTGTAA yielded a sensor-assay potency score (higher = more potent) of -0.85. On to TTCTTTCTTTTTAAACACCTGC, for which the sensor-assay potency score (higher = more potent) is -0.453. The sequence TTGTCTTTCACTGACTTTGCTT gave a sensor-assay potency score (higher = more potent) of -0.214. Same read-out and setting: in the case of TTTAGATGACAGATCATGCTGG it was 0.459. In turn, TTCTGTAATTGTAACTACCAAA displayed a sensor-assay potency score (higher = more potent) of -0.904. Consider TATCTTGATATAGTAAATCTAA, for which the sensor-assay potency score (higher = more potent) is -0.625. On to TAAACAAAAATTACTATCCTGC, for which the sensor-assay potency score (higher = more potent) was determined as 0.0439. Sequence TTAATCTCAAAAGTTAACGTGA displayed a sensor-assay potency score (higher = more potent) of 0.201.

A further test has as its target KLHL20. The test is described as above. The conditions noted are these: shRNA.
TCATCTACCAAGTCTCTGCATT registered a sensor-assay potency score (higher = more potent) of -0.755.

On to TTGAACACTTGTTCTTCACTGC, for which the sensor-assay potency score (higher = more potent) worked out at 0.569.

Turning to TAATTGAGGACGTCTTTCCTGA, the sensor-assay potency score (higher = more potent) is 0.0524. On the same count and under the same terms, in the case of TTCTTCATCACTTTTGATGAGG it was -0.804. The same measure, in the same setting: in the case of TTGTTCTTCACTGCGAACGTTT it was -0.688; in that of TACATTTTGCATACCTACCTTT, -0.113. For TACAGCATAGATCATGTCCTGA, the sensor-assay potency score (higher = more potent) is 0.298.

In turn, TTGAAAATTATTGTGCATCTTG showed a sensor-assay potency score (higher = more potent) of -0.295.

TCTCCTGTAAACATAGCTCGGA: the sensor-assay potency score (higher = more potent) is -0.114. Regarding TTGTTTGTATAAAAGAACCAAG, the sensor-assay potency score (higher = more potent) was -1.24.

TATGTTGGGTGAACTTGTCTGC: the sensor-assay potency score (higher = more potent) worked out at 0.299. On the same count and under the same terms, the result for TTTGTCTATGAATACAATGAGG reads -1.57.

The target of a further test is KLHL24. The test is described as above. The conditions noted are these: shRNA.
The sequence ATAACATCTGTGAATAAGCGGC came in with a sensor-assay potency score (higher = more potent) of -0.459.

As to TTCAACTGGATCGTAACAGTAT, the sensor-assay potency score (higher = more potent) was -0.312. On the same count and under the same terms, the result for TATGAATAGTCACACAGCCATG reads -1.71. The sequence TTACAGGATCGTAGCACTCAGT had a sensor-assay potency score (higher = more potent) of -1.07. The same measure, in the same setting: the result for TATTTTTCTATCTCCTACCTAA reads 0.015.
